Experimental data published in PubChem BioAssay AID624125 (The Scripps Research Institute Molecular Screening Center, 2012).
Screen size: about 360,000 compounds; about 2,600 (0.72%) were called active.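 The calls were made as follows: active = inhibition above its plate's cutoff, the mean inhibition of sample wells plus 3 SD (cut at about 27% in these data); inactive = the rest.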 The entries come from a sample that favours actives as a whole.

What follows are compounds tested against Muscarinic acetylcholine receptor M4 (Homo sapiens) (UniProt P08173) (assay: human M4 muscarinic receptor antagonists, primary screen, CHO cells, Fluo-8 calcium fluorescence (AID 624125;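 also: 0% = acetylcholine EC80 with DMSO and 100% = DMSO without agonist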)). Details: CHO-hM4 cells, ACh EC80, Fluo-8 calcium fluorescence; at 3 µM; active compounds read high.
Sequence of Muscarinic acetylcholine receptor M4 (Homo sapiens) (P08173 whole entry, looked up): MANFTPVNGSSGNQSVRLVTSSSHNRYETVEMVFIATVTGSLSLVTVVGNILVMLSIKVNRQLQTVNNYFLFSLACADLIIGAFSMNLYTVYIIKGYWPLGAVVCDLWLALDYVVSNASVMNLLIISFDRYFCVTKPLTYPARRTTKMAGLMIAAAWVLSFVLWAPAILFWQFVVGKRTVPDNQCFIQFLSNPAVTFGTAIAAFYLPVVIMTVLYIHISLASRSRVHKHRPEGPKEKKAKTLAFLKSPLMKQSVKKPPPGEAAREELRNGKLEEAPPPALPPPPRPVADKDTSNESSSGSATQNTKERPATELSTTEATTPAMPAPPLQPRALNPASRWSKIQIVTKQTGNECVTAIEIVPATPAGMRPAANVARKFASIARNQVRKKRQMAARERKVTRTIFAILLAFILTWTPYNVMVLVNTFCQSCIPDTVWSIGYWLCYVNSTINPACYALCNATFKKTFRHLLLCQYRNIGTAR

| Structure (SMILES) | inhibition |
| --- | --- |
| COc1cccc(/C=N/Nc2cc(C)nc(-c3ccccc3O)n2)c1O | 28.3% (active) |
| CC1(c2cccc(Br)c2)NC(=O)N(CC(=O)NCCC2=CCCCC2)C1=O (centres undefined) | -1.54% (inactive) |
| O=C(c1ccccc1F)N1CCN(S(=O)(=O)c2ccc(Br)cc2)CC1 | 3.23% (inactive) |
| CS(=O)(=O)c1ccc(C(=O)NNC(=O)c2cccs2)cc1 | 0.8% (inactive) |
| COc1ccc(NC(=O)C[C@H]2C(=O)N(CCc3ccccc3)C[C@@H]2C)cc1 | -7.17% (inactive) |
| CC(C)(C)NC(=O)COc1ccc(CNc2ccc3[nH]c(=O)[nH]c3c2)cc1 | -1.92% (inactive) |
| CCOC(=O)C1=CN(Cc2ccc(Br)cc2)S(=O)(=O)NC1C (centres undefined) | -12.5% (inactive) |
| O=C1CCc2cc(S(=O)(=O)Nc3ccc(C(F)(F)F)cc3)cc3c2N1CC3 | -14.8% (inactive) |
| O=C1C(Cl)=C(Oc2ccccc2)C(=O)c2ccccc21 | 43.5% (active) |
| O=[N+]([O-])c1c(NCCO)cc(Sc2nc3ccccc3s2)c2nonc12 | 74.6% (active) |
| CCNc1nc(Oc2ccc(C(=O)OC)cc2)nc(N2CCOCC2)n1 | 2.43% (inactive) |
| O=C(CN1CCCCCC1)N1c2ccccc2Sc2ccc(C(F)(F)F)cc21 | 98% (active) |
| Cc1nc2ccc(C(=O)N(C)CC3CCCN(CCc4ccc(Cl)cc4)C3)cc2[nH]1 (centres undefined) | 19.4% (inactive) |
| COc1ccccc1C(CNC(=O)c1cccc(S(=O)(=O)Nc2ccc(F)cc2)c1)N(C)C (centres undefined) | 48.7% (active) |
| CC(C)c1ccc(OCC(O)Cn2cnc3ccccc32)cc1 (centres undefined) | 32% (active) |
| C=CCC(NC(=O)Cc1ccccc1)C(=O)NCCC (centres undefined) | 0.03% (inactive) |
| Cc1ccc(C)c(NC2=NCC(=O)N2c2ccc3c(c2)OCCO3)c1 | 5.91% (inactive) |
| Cn1nccc1C(=O)NC1CCCc2c1cnn2-c1ccc(F)cc1F (centres undefined) | 4.7% (inactive) |
| COc1ccc(-c2onc3ccc(C(C)=O)cc23)cc1 | -10.7% (inactive) |
| O=C(Nc1c2c(nn1-c1ccc(F)cc1)CS(=O)C2)C12CC3CC(CC(C3)C1)C2 (centres undefined) | -0.1% (inactive) |
| CCCCCCCCn1c2c(c(=N)c3c1CCC3)CCCC2 | 36.8% (active) |
| COc1ccc(Cl)cc1C=CC=NNC(=O)c1ccncc1 | -14.8% (inactive) |
| Cc1c(C(=O)Nc2ccccc2)sc2nc3n(c(=O)c12)CCCCC3 | -0.96% (inactive) |
| Cc1ccc(S(=O)(=O)N(CC(=O)NCCSC2CCCCC2)c2ccccc2F)cc1 | -2.75% (inactive) |
